Out of some 360,000 compounds screened, about 17,000 (4.7%) were called active. Another 5% or so got no clear call; they are omitted. Cut-off read from the data, not from the text of the source: active = activity change below about -50%; inconclusive = mostly about -30% to -49%; inactive = weaker than that. Shown is part of a subset that was picked to be rich in actives.
% is set by controls: 0 for no effect and ±100 for the full control effect.

This experiment is described as follows: qHTS for Inhibitors of Inflammasome Signaling: IL-1-beta AlphaLISA Primary Screen. To be noted: THP-1 LPS/ATP IL-1B secretion, 16 h; at 57.5 µM, hits give low values. Summed up:
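THP-1 cells pretreated 1 hr with compounds (up to 57.5 uM final), then stimulated with LPS (250 ng/mL final) plus ATP (1.25 mM final); secreted IL-1B measured by AlphaLISA after 16 hr, decreased signal indicating inhibition.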
`CC(C)(C)OC(=O)N1CCC(C(=O)Nc2cccc(C(=O)NCCc3ccccc3)c2)CC1`: the activity change was 17.9% (inactive). In the case of `CC(=O)c1ccc(S(=O)(=O)NCc2nnnn2-c2ccccc2)cc1`, the activity change is 8.11% (inactive). As to `CCOC(=O)C1=C(N)N(c2ccc(C)cc2)C2=C(C(=O)CCC2)C1c1cccs1` (stereo not given), the activity change is -55.3% (active). `NS(=O)(=O)c1ccc(NC(=O)/C=C/c2ccccc2Cl)cc1`: the activity change was -17.1% (inactive). For the compound `Cc1cc(C(=O)N2CCCC2(C)C(=O)O)c(C)o1` (stereo not given), the activity change was -11.9% (inactive). `O=C1C2C3C=CC(C4CC34)C2C(=O)N1/N=C/c1ccc(-c2ccccc2[N+](=O)[O-])o1` (stereo not given): the activity change was 5.29% (inactive). Turning to `CNC(=S)N1CCN(c2ccccn2)CC1`, the activity change is -3.93% (inactive). `COc1ccc(NC(=S)Nc2ccc(S(N)(=O)=O)cc2)c(C)c1`: the activity change was -12.2% (inactive). On to `COc1ccc(C(=O)Nc2cccc(/C=C(/CCC(=O)O)c3nc4ccccc4s3)c2)cc1`, for which the activity change was 51.8% (inactive). With `O=C(CSc1nc2nccnc2c(=O)n1Cc1cccs1)Nc1ccccc1F` the figure was 2.93% (inactive); with `O=C(Nc1cccc(Br)c1)C1CC(=O)N(C2CCCC2)C1` (stereo not given), 15.6% (inactive); with `CCN1CCC2(CC1)N=C(c1ccc(F)cc1)C(=S)N2C(=O)c1ccc(C)cc1`, -115% (active). On to `COc1ccc(-c2cc(NC(C)=O)c3ncc(-c4cc(OC)c(OC)c(OC)c4)n3c2)cn1`, for which the activity change is 41.4% (inactive). For the compound `CCN(C(=O)COC(=O)c1cc(NS(=O)(=O)c2ccc(Cl)c([N+](=O)[O-])c2)ccc1O)C1CCCCC1`, the activity change was -98.5% (active).

On to `O=C(c1ccc2c(c1)C(=O)N(c1ccc(Cl)cc1)C2=O)N1CCN(c2ccccn2)CC1`, for which the activity change was 15.8% (inactive). In the case of `C=CCC[C@H](Cc1ccc(F)cc1)C(=O)OC[C@@H](NC(=O)[C@@H](CC=C)CC(=O)N[C@H](CO)Cc1ccccc1)C(C)(C)C`, the activity change is -29.4% (inactive).

On to `COc1ccc(/C=N/NC(=O)Cn2cc(C(F)(F)F)ccc2=O)cc1`, for which the activity change is -1.55% (inactive). With `Cn1c(=O)c2c(nc(SCC(=O)Nc3ccccc3N3CCCCC3)n2C)n(C)c1=O`, the activity change is -57.3% (active). In the case of `CC(Nc1nc(C(F)(F)F)nc2ccccc12)c1cccs1` (stereo not given), the activity change was -63.4% (active).

`CCN(CC)CCCNC(=O)CCn1nc(-c2ccc(Cl)cc2)ccc1=O`: the activity change is 0.889% (inactive). Turning to `CN(c1ccc(O)cc1)c1nc(-c2cccnc2)cs1`, the activity change was 40.3% (inactive). On to `O=C(C1CCN(CC2CCCCC2)CC1)N1CCCC1`, for which the activity change is -2.85% (inactive).

For the compound `Cc1nc2ccccc2c(=O)n1NC(=O)c1ccc(Cl)c([N+](=O)[O-])c1`, the activity change was -60.1% (active). As to `Cn1cnnc1Sc1ccc(CN2CCN(C3CCCC3)C(CCO)C2)o1` (stereo not given), the activity change is 0.321% (inactive). Regarding `O=C(c1ccc2ccccc2n1)N1CCN(c2ccccc2Cl)CC1`, the activity change is -2.41% (inactive). With `C=CCOc1ccc(Cl)cc1CNCCCN1CCOCC1`, the activity change was -12.8% (inactive).

Consider `CCc1noc(C)c1C(=O)Nc1nc(-c2ccccc2)cs1`, for which the activity change was 61.4% (inactive). Take `CCOc1ccc(CCNC(=O)Nc2ccccc2)cc1OCC`: the activity change is 30.9% (inactive). Take `CC1=NNC(=O)C1CCC(=O)N/N=C(\C)c1ccc(Cl)cc1` (stereo not given): the activity change was 6.73% (inactive). Turning to `Cc1ccc(C)c(NC(=S)NNC(=O)c2csc(C)c2)c1`, the activity change was 12.4% (inactive).

In the case of `COc1ccc(C2Nc3ccccc3C(=O)N2Cc2ccccc2)cc1Cn1nnc2ccccc21` (stereo not given), the activity change is -62.4% (active). With `Cc1ccc(-c2nc3c(Cl)cc(C(F)(F)F)cn3c2Cc2cccc(Cl)c2)cc1`, the activity change is 41.1% (inactive).

Regarding `O=C(NCC1CCCO1)c1ccc2ccccc2n1` (stereo not given), the activity change was 3.35% (inactive). With `COc1ccc(/C=C/C(=O)OCC(=O)N2CCN(S(=O)(=O)c3ccc(C)cc3C)CC2)cc1OC` the figure was 1.01% (inactive); with `CC(=O)Oc1ccc(N(C(C)=O)S(=O)(=O)c2ccc3ccccc3c2)cc1Br`, -50% (active). With `CC(Nc1nc(N2CCCC2)nc2ccccc12)c1ccccc1` (stereo not given), the activity change is -80.2% (active).

Consider `COc1cccc(CNS(=O)(=O)c2ccc3c(c2)N(C(C)=O)CCS3)c1`, for which the activity change is -9.03% (inactive). Take `Cc1nc(-c2ccccc2)sc1C(=O)/C=C/N(C)C`: the activity change is -11.9% (inactive).

With `Cc1cc(Br)ccc1NC(=O)c1cnc(N2CCN(c3ccccn3)CC2)c2ccccc12`, the activity change is 1.57% (inactive). Consider `C[C@@H]1CN([C@@H](C)CO)C(=O)c2c(c3ccccc3n2C)-c2ccccc2CO[C@H]1CN(C)C(=O)C1CC1`, for which the activity change is 23% (inactive). On to `CCC(=O)NCc1cc(-c2nn(C)c(=O)c3ccccc23)ccc1OC`, for which the activity change was -12.6% (inactive). For `Cc1ccc(OCc2nc(C#N)c(N3CCCC3)o2)cc1`, the activity change was -58.3% (active).

Consider `Cc1cccc(Oc2c([N+](=O)[O-])c(=O)n(C)c3ccccc23)c1`, for which the activity change is -101% (active).

For `C#CCOCCOCCOCCNc1nc(N2CCN(C(=O)[C@H](C(C)C)n3cc(CCO)nn3)CC2)nc(N2CCN(C(=O)[C@H]([C@@H](C)CC)n3cc(CCCN=C(N)N)nn3)CC2)n1`, the activity change was -5.99% (inactive). For `Cc1cc2oc(=O)cc(CN3CCN(Cc4ccccc4)CC3)c2cc1C`, the activity change was 1.1% (inactive). Turning to `Cc1ccc(Cn2c(C)nc3c(c2=O)c2nc4ccccc4nc2n3Cc2ccco2)cc1`, the activity change is -83.5% (active). As for `FC(F)(F)c1cccc(N/N=C/c2ccccc2)c1`, the activity change is -1.73% (inactive). For `COc1cccc(NC(=O)COC(=O)/C=C/c2ccco2)c1`, the activity change was 19.5% (inactive).

As to `COc1ccc(C(C)C)cc1-c1ccc2nncn2c1`, the activity change was 15.9% (inactive). For `NC1=CC(=O)C(=O)c2cccnc21`, the activity change is -59.7% (active). With `COC(=O)c1c(C)oc(C)c1S(=O)(=O)Nc1ccc(C(C)C)cc1` the figure was 5.75% (inactive); with `COC(=O)C1=CN(c2c(C)cc(C)cc2C)C(N)=C(C#N)C1c1cccc(F)c1` (stereo not given), -11.3% (inactive); with `CCC1NC(=O)c2cccnc2-n2c1nc1ccc(C)cc1c2=O` (stereo not given), -3.64% (inactive). Consider `COc1cc(C2c3cc4c(cc3C(O)C3COC(=O)C23)OCO4)cc(OC)c1OC` (stereo not given), for which the activity change is -3.2% (inactive). On to `COc1cc(/C=N/O)cc(Br)c1OCc1cccc(Cl)c1`, for which the activity change was -101% (active). `O=C(Cc1ccc(-c2ccccc2)cc1)NC(c1ccccc1)c1ccccc1`: the activity change is 18.8% (inactive). `COC(=O)c1ccccc1Oc1c(F)c(F)nc(N2CCOCC2)c1F`: the activity change is 5.09% (inactive).

Consider `COCCNc1cc(-c2ccccc2)nc2cc(-c3cccc(F)c3)nn12`, for which the activity change was -67.2% (active). For the compound `Brc1ccc2nc(N3CCCC3)sc2c1`, the activity change was 32.8% (inactive). In the case of `CC(O)(c1cccc(F)c1)c1nc(-c2ccc3c(c2)OCO3)cs1` (stereo not given), the activity change was 16% (inactive).

On to `O=C(Nc1ccc(S(=O)(=O)Nc2ccccn2)cc1)c1ccccc1`, for which the activity change result is “inactive”. Turning to `CCOC(=O)CNC(=O)N1c2ccccc2Sc2ccccc21`, the activity change is -21% (inactive). The same measure for `Cc1nc(SCC(=O)c2ccccc2)c([N+](=O)[O-])[nH]1`: 23.3% (inactive).

`COC1=CC(=O)OC(C)(c2ccccc2)C1` (stereo not given): the activity change was 9.74% (inactive). Turning to `CCCCNC(=O)C[C@@H]1C[C@@]2(C(=O)OCC)CCC=C2N(Cc2ccco2)C1=O`, the activity change was 14.5% (inactive). Consider `O=C(Nc1ccc(F)cc1)N1CCCC(c2nc3c(nnn3Cc3ccccc3Cl)c(=O)[nH]2)C1` (stereo not given), for which the activity change was -15.2% (inactive).

Take `Cc1ccc(S(=O)(=O)N2CCCCC2)cc1NC(=O)CCNC(=O)c1ccccc1Cl`: the activity change was 10.9% (inactive). Turning to `CCOc1ccc(C(O)Cn2c(=N)n(CCN3CCCCC3)c3ccccc32)cc1` (stereo not given), the activity change is -60.3% (active). For the compound `CC(=O)Nc1ccc(NC(=O)c2ccc3c(c2)C(=O)N(c2ccccc2C)C3=O)cc1`, the activity change was 0% (inactive). Take `Cc1ccc(NC(=S)N2CCCC(c3ccccc3)=N2)cc1`: the activity change is -20.4% (inactive).

Take `O=C(COC(=O)/C=C/c1ccc2c(c1)OCO2)NC1CCS(=O)(=O)C1` (stereo not given): the activity change was -29.2% (inactive). On to `COc1ccc(-n2c(Cc3cccn3C)nnc2SCC(=O)Nc2cc(C)cc(C)c2)cc1`, for which the activity change is -24.7% (inactive). `CN(CC(=O)NC1CCN(Cc2ccccc2)CC1)S(=O)(=O)c1ccc(Cl)s1`: the activity change is -53.7% (active). As to `Nc1ccccc1-c1nc2ccncc2[nH]1`, the activity change is -6.01% (inactive). As for `NC1=C([N+](=O)[O-])C(c2ccccc2)C2=C(CCCC2=O)O1` (stereo not given), the activity change is 23.3% (inactive). For `CCN(CCn1cccn1)Cc1nc(-c2ccc(C(=O)OC)cc2)no1`, the activity change was 81.6% (inactive). As to `Cc1cc(C)c2c(n1)nn1c(-n3ccnc3)cc(C)nc21`, the activity change was -75.6% (active). As to `COc1ccc2c(c1)c(=Cc1ccc(N(C)C)cc1)c1cc(-c3ccccc3)[n+](C)n12`, the activity change was -118% (active). In the case of `COc1cc2[nH]c(=O)n(Cc3ccc(C(=O)NC4CCN(Cc5ccccc5)CC4)cc3)c(=O)c2cc1OC`, the activity change is 2% (inactive). The same measure for `CC1(C(=O)Nc2ccc3c(c2)OCCO3)CN(S(C)(=O)=O)CC(=O)N1Cc1cccc(F)c1` (stereo not given): -9.42% (inactive). With `O=C(CSc1ccc(Cl)cc1)NC1CC1` the figure was 3.85% (inactive); with `OCCC#Cc1ccc(N2C(c3ccsc3)=Cc3ccc(F)cc3C2c2c[nH]c3ccccc23)cc1` (stereo not given), -15.9% (inactive). With `CNC(=O)N1c2ccccc2C=Cc2ccccc21` the figure was 0% (inactive). On to `CCN(CC)C(=O)C1=C(C)N(Cc2ccc(OC)cc2)C(=O)C(CC(=O)NCc2ccco2)C1` (stereo not given), for which the activity change was -25.2% (inactive).

Take `COc1ccc(/C=C2\CCc3ccccc3C2=O)c(OC)c1OC`: the activity change was -71% (active). For `CCOC(=O)c1c(C)[nH]c(C)c1C(=O)COC(=O)/C=C/c1cccc([N+](=O)[O-])c1`, the activity change was -15% (inactive). The same measure for `Cc1cccc(C(=O)C(O)(c2ccccc2)C2CCCCC2=O)c1` (stereo not given): 16.6% (inactive). With `CSc1ccccc1NC(=O)COC(=O)CCCOc1ccc(C)cc1`, the activity change is 13.8% (inactive). `CCOC(=O)[C@]12CCC=C1N(CCC1=CCCCC1)C(=O)[C@H](CC(=O)NCc1ccc(C)o1)C2`: the activity change is 13.9% (inactive). For `Cc1cccc(C)c1NC(=O)N1CC(C)OC(C)C1` (stereo not given), the activity change was -6.92% (inactive).

Source of the values: PubChem BioAssay AID743279 (National Center for Advancing Translational Sciences (NCATS), 2014).
